This note sets out measurements from PubChem BioAssay (NCATS).

Molecules are shown by their SMILES. Inconclusive results are not listed. Entries that show only a call come without a potency. Active and inactive are the calls of the source. Calls follow the shape of the dose curve; as a rule, active = well fitted cell-killing curve with a large enough effect; inconclusive = small, poorly fitted or top-dose-only effect; inactive = flat fitted curve, though single readings scatter.
Potency is read from the fitted curve at half-maximal effect.

This test is described as follows: Cell Viability - LYMP2-024 (AID 988). Also: nearly all actives have a fitted effect of over 60% in size. The following applies: LYMP2-024 lymphoblastoid cell viability; series mostly up to 92.2 µM. The source says:
NIH Chemical Genomics Center [NCGC]
NIH Molecular Libraries Screening Centers Network [MLSCN]
National Institutes of Environmental Health Sciences [NIEHS]
National Toxicology Program [NTP]
We have developed a 1536-well cell-based assay for quantitative high throughput screening (qHTS) against a number of cell lines to determine in vitro cytotoxicity of small molecules. This particular assay uses a human lymphoblastoid cell line (LYMP2-024) purchased from Coriell Institute for Medical Research.
NCGC Assay Protocol Summary:
The CellTiter-Glo luminescent cell viability assay (Promega) is a homogeneous method to measure the number of viable cells in culture. The end point readout of this assay is based on quantitation of intracellular ATP, an indicator of metabolic activity, using the luciferase reaction. Luciferase catalyzes the oxidation of beetle Luciferin to oxyluciferin and light in the presence of ATP. The luminescent signal is proportional to amount of ATP present.
Using the CellTiter-Glo luminescent cell viability assay, the amount of cellular ATP was measured in the lymphoblastoid cell line with complete culture medium following compound treatment for 24 hours. The assay was performed in opaque white Kalypsys 1536-well plates. In the screen, tetraoctylammonium bromide was used as positive control. Library compounds were measured for their ability to cause acute toxicity in the cell line, as reflected by a decrease in intracellular ATP levels, in a concentration-dependent manner. […] AC50 values were determined from concentration-response data modeled with the standard Hill equation.
qHTS protocol for CellTiter Glo lymphoblastoid cellular assay
[Step] [Parameter] [Value] [Description]
1. Reagent; 5 uL; 2500 lymphoblastoid cells/well
2. Time; 5 hr; 37 C incubation
4. Controls; 23 nL; Tetraoctylammonium bromide 6.4pM to 92 uM
5. Time; 24 hr; 37 C incubation
6. Reagent; 5 uL; CellTiter Glo reagent
7. Time; 30 min; Room Temperature
8. Detection; Luminescence; Viewlux plate reader
Keywords: cell viability, cytotoxicity, lymphoblastoid cell line, luminescence, NTPHTS, NTPHTS_NCGC, NIEHS, DSSTox, MLSMR, MLSCN, NIH Roadmap, qHTS, NCGC
In the case of `CC(O)CO` (centres undefined), the Potency entry is “inactive”. The entry for `CCCCCCCC/C=C\CCCCCCCC(=O)O` is “inactive”; for `CC(C)=O` it is “inactive”. With `O=C(O)CCC(=O)C(=O)O` the entry was “inactive”; with `Nc1ccn([C@H]2CS[C@@H](CO)O2)c(=O)n1`, “inactive”; with `CC1=C2[C@@H]([C@H](C)CC[C@H]2/C=C(\C)C(=O)O)[C@H](O)C1`, “inactive”. The entry for `CCCCC/C=C\C/C=C\CCCCCCCC(=O)O` is “inactive”; for `O=CCCCC=O` it is 12.6 µM (active); for `CC1=C(/C=C/C(C)=C/C=C/C(C)=C/CO)C(C)(C)CCC1` it is 50.1 µM (active). With `CCCCCCCC(=O)O`, the Potency entry is “inactive”.

On to `CCOC(C)=O`, for which the Potency entry is “inactive”. For the molecule `IC(I)I`, the Potency result is “inactive”. The entry for `Cc1ccccc1` is “inactive”. The entry for `O=S(=O)(O)O` is “inactive”.
